Laboratory results reported in PubChem BioAssay (EPA / NIEHS).
Results filed as inconclusive are left out. The source made the active and inactive calls. Rule for the calls: active = hit-call score of the fitted dose curve at least 0.9, where 1 is the maximum; inconclusive = response in the unintended direction; inactive = score below 0.9.

Tests used:
[1] = TOX21_p53_BLA_p2_viability: Viability Assessment in the Tox21 HCT-116 p53 Agonism Beta-lactamase Assay, Phase 2 (AID 2283591);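 note: compound exposure lasted 16 h at 37 °C; actives lower the ATP signal meaning cytotoxicity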
Summary of the method: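 HCT-116 p53-bla cells (4000/well) rested 5 h at 37C, then received compounds in DMSO (217-fold dilution) for 16 h at 37C, 5% CO2. After the CCF4 read, CellTiter-Glo was added; ATP luminescence was read after 30 min at room temperature.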

[2] = biological target: Cellular tumor antigen p53 (Homo sapiens) (UniProt P04637); test: TOX21_p53_BLA_p2_ratio: Tox21 HCT-116 p53 Agonism Beta-lactamase Assay, Ratio, Phase 2 (AID 2283592)
Cellular tumor antigen p53 (Homo sapiens), sequence (P04637 whole entry, looked up): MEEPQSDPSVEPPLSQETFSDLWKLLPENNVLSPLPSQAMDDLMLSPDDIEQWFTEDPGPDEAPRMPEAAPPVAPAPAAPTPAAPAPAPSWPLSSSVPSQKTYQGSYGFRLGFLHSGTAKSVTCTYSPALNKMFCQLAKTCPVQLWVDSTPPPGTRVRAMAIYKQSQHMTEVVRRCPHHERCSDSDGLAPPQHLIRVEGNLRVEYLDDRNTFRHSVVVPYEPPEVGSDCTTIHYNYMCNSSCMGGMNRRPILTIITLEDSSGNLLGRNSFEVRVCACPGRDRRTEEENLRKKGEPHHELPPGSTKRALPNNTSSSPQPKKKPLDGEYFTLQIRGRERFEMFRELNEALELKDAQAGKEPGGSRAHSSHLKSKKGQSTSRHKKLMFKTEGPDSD
Summary of the method: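 Gain-of-signal p53 agonism was scored from the beta-lactamase FRET ratio (460/530 nm, 405 nm excitation) in HCT116 cells treated 16 h at 37C, 5% CO2, with DMSO serving as negative control and baseline.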

[3] = biological target: Cellular tumor antigen p53 (Homo sapiens) (UniProt P04637); test: TOX21_p53_BLA_p3_ratio: Tox21 HCT-116 p53 Agonism Beta-lactamase Assay, Ratio, Phase 3 (AID 2283596)
Summary of the method: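 HCT116 p53-bla cells (4000/well) given compound in DMSO (217-fold dilution) after 5 h, incubated 16 h at 37C. CCF4-AM substrate 2 h at room temperature; 460/530 nm emission ratio, gain fitted against DMSO.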

[4] = biological target: Cellular tumor antigen p53 (Homo sapiens) (UniProt P04637); test: TOX21_p53_BLA_p5_ratio: Tox21 HCT-116 p53 Agonism Beta-lactamase Assay, Ratio, Phase 5 (AID 2283599)
Summary of the method: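 HCT-116 cells carrying a p53-inducible beta-lactamase reporter were seeded at 4000 cells/well and dosed after 5 h with compound in DMSO (217-fold dilution). After 16 h at 37C, CCF4-AM substrate was added for 2 h, and the 460/530 nm emission ratio was scored as gain-of-signal versus DMSO.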

[5] = TOX21_p53_BLA_p5_viability: Viability Assessment in the Tox21 HCT-116 p53 Agonism Beta-lactamase Assay, Phase 5 (AID 2283600)
Summary of the method: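 After the 460/530 nm beta-lactamase measurement, the wells received an ATP-detection luciferase reagent; signal was read 30 min later at RT. Compound treatment lasted 16 h on cells pre-incubated 5 h post-seeding.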

[6] = biological target: Cellular tumor antigen p53 (Homo sapiens) (UniProt P04637); test: TOX21_p53_BLA_p4_ratio: Tox21 HCT-116 p53 Agonism Beta-lactamase Assay, Ratio, Phase 4 (AID 2283601)
Summary of the method: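 HCT116 cells carrying an inducible beta-lactamase reporter were plated at 4000 cells/well, rested 5 h, then exposed to compounds in DMSO (217-fold dilution) for 16 h at 37C. CCF4-AM substrate was loaded 2 h at room temperature; 460/530 nm emission ratio scored gain-of-signal versus DMSO.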

Measured: outcome

CC[N+](C)(C)Cc1ccccc1Br
inactive: all assays above

O=C(O)CNC(=O)c1ccc([N+](=O)[O-])cc1
inactive: all assays above

O=C(O)c1cccc(Cl)c1Cl
inactive: all assays above

C/C=C/C=C/CO
inactive: all assays above
